# Compound activity deposited in PubChem BioAssay by National Center for Advancing Translational Sciences (NCATS).
# Pf Dd2 growth – inhibitors of Plasmodium falciparum Dd2 growth; 120,000 tested, 4.3% active; P. falciparum Dd2 growth, SYBR Green, 72 h; Potency, µM (doses to about 28.9 µM), for the others: top-dose activity, negative = inhibition, most hits filed as inhibitors; active = well fitted inhibition curve with a large enough effect;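 note: plate controls were DMSO vehicle for no effect and reference drug for full effect; nearly all actives have a fitted effect of over 65% in size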
#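 Infected erythrocytes (Dd2, 0.3% parasitemia, 2.5% hematocrit final) are added to compound in RPMI-1640/Albumax II medium, grown 72 h at 37C in low oxygen, then lysed with saponin/Triton-X containing SYBR Green and read by fluorescence.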
# * marks the source's active call; other numbers are inactive results; i = inactive; [ ] = remark or other dose. The entries come from a sample that favours hits as a whole. Potency is the fitted concentration of half-maximal effect.
SMILES,Pf Dd2 growth
COc1ccc(-c2cc3c(cn2)CN(Cc2ccccc2)CCN3)cc1OC,11µM*
COc1cccc(C(=O)N[C@H]2[C@H](O)[C@H](O)C[C@@H]2c2ccccc2)c1,3%[44.1 µM]
O=C(NCC1Cn2cccc2CN1Cc1ccccc1)c1n[nH]c2ccccc12 (configuration not stated),13µM*
O=C(CSc1nc2ccccc2nc1Cc1ccccc1)N1CCN(c2ccccc2)CC1,44%
CCc1ccc(S(=O)(=O)Nc2cccn3nc(CC)nc23)cc1,-19%
Cc1noc(C)c1CN1C[C@H]2[C@H](C1)[S+](=O)([O-])C(C)(C)C(=O)N2Cc1ccccc1F,27%
CCOc1ccc(CC(=O)NC2CCN(c3cc(-c4ccc(F)cc4)[nH]n3)C2)cc1OCC (configuration not stated),-10%
C#C[C@H]1CN2CC[C@H]1C[C@@H]2CNC(=O)CC(C)(C)CC(=O)O,4%[44.1 µM]
CCOC(=O)N1CCc2c(sc3c2c(=O)n(Cc2ccccc2)c(=O)n3CC(=O)Nc2ccc(F)cc2)C1,-20%
CCC1Oc2ccc(NC(=O)COc3ccccc3)cc2CN(Cc2cccc(OC)c2)C1=O (configuration not stated),-4%
CCC[C@@H]1CN(Cc2cn[nH]n2)C[C@H]1C(=O)O,-7%
COc1cc2c(C(=O)N3CCN(c4ccc(C)cc4)C(C)C3)cn(CC(C)C)c(=O)c2cc1OC (configuration not stated),8.9µM*
CC1=C[C@@H](CN2CCN(C)CC2)[C@H](C(C)C)C[C@H]1Cc1nnc(-c2ccc(N(C)C)cc2)o1,4µM*
COc1ccc(NC(=O)N2CC3CC(C2)[C@H]2CCCC(=O)N2C3)cc1 (some centres not stated),-6%
O=C(Cc1ccc(N2CCNC2=O)cc1)N1CCC2(CC1)[C@H](O)C[C@@H]2O,-2%
CCOc1ccc(NC(=O)Nc2cc3c(cc2N2CCCCC2)n(C)c(=O)n3C)cc1,-15%
O=C1NC2(CCN(Cc3ccccc3C(F)(F)F)C2)COc2ccccc21 (configuration not stated),i
Cc1cnc(CC2CCN(C(=O)C(C)c3ccccc3)CC2)n1Cc1ccc(F)cc1 (configuration not stated),2.2µM*
COC[C@@H]1CN(c2cnccn2)C[C@H]1C(=O)NCCc1ccncc1,-4%
COc1ccc(-c2cn3c(n2)sc2cc(C(=O)NCc4ccccc4)ccc23)cc1,16%
CC(C)CN1Cc2ccccc2-n2ccnc2C12CCN(C(=O)c1ccco1)CC2,-26%[5.79 µM]
Cc1noc(-c2cccs2)c1C(=O)NC1CCc2ccccc21 (configuration not stated),-4%
C1CCNC(CN2CCOCC2)CC1 (configuration not stated),18%
CCc1ccc(-n2c(N3CCN(c4ccc(F)cc4)CC3)nc3ccccc3c2=O)cc1,5.6µM*
Cn1cccc1CN1CCC2(C1)C(=O)Nc1ccccc12 (configuration not stated),-1%[44.1 µM]
SMILES,Pf Dd2 growth
CC1(C(=O)N2CCN(Cc3ccc4c(c3)OCO4)CC2)CCCCC(=O)N1 (configuration not stated),-15%
O=C1CC(c2ccccc2)N(C(=O)C2CC2)CCCN(C(=O)Nc2ccccc2)CCN1 (configuration not stated),12%
Cc1ccc(C)c(-c2[nH]ncc2CN2CCCn3nc(CO)cc3C2)c1,-4%
CCCCN1CC(c2nc3ccccc3n2CCCCOc2ccccc2C)CC1=O (configuration not stated),10µM*
COC[C@@H]1[C@H](NC(=O)c2cnc3c(c2)CCC3)[C@@H]2CCO[C@H]12,1%
O=C(C1CCCN(c2cnn(Cc3ccccc3)c(=O)c2)C1)N1CCN(C2CCCCC2)CC1 (configuration not stated),-10%
Cc1ccc(C(=O)NC(C(=O)N2CCCC2)C2CCN(C(=O)c3ccc(F)cc3)CC2)cc1 (configuration not stated),-2%
Cc1ccc(C2(O)CCN(C(=O)c3ccc4ncccc4c3)CC2)nc1,4µM*
O=C(NC[C@H]1COCc2nc3cc(C(F)(F)F)ccc3n21)c1cccnc1,-21%[44.1 µM]
Cc1ccc(CN2CCc3nc(Nc4ccc5c(c4)OCCO5)ncc3C2)cc1,9%
Cc1cccc(-n2c(-c3ccco3)nc3c(cnn3-c3ccc(F)cc3)c2=O)c1,i
Cc1cc(-c2ccc(C)c(S(=O)(=O)NCc3cccc(Br)c3)c2)on1,20%
O=C(NCc1ccc(Cl)cc1)c1cc(S(=O)(=O)N2CCCCC2)c[nH]1,11µM*
COc1ccccc1Oc1ncccc1CNC(=O)c1cccnc1C,-5%
O=C(Cc1ccsc1)NC1CCc2nnc(C3CC3)n2CC1 (configuration not stated),3%
Cc1scc(CN2CCN(c3ccc(F)cc3)CC2)c1C,-16%
O=C(O)c1cccc(-c2ccsc2)c1,5%[44.1 µM]
Cc1ccc(-n2c(-c3ccco3)nc3c(cnn3-c3ccccc3C)c2=O)cc1,i
CCCOC1CCCN(C(=O)c2cc(Cl)ccc2OC2CCN(C(C)=O)CC2)C1 (configuration not stated),-9%
